NS1 function inh – blocks influenza NS1 protein function; Potency, µM (series often up to 46.1 µM), inactives show at the top dose activity, positive = more growth; 270,000 tested, 0.4% active; AID 2326; calls by dose curve; also: potency is read from the fitted curve at half-maximal effect; actives are rising curves; nearly all actives have a fitted effect of over 50% in size
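Recovery from NS1-induced slow growth read by OD600 in budding yeast switched to galactose assay medium (pH 6.0, -URA) at 1:100 dilution. Compound 23 nl per well; the matching strain lacking NS1 serves as control.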
Shiga inhibitor – inhibitors of Shiga toxin in Vero cells. Vero cells, Shiga toxin protein synthesis inhibition reporter. inhibition, % at 38.7 µM. 290,000 tested, 9.2% active. AID 2315; in the data active = inhibition mostly above about 28%, no sharp cut-off; inactive = mostly below about 43%; also: 0% is about no effect
Cycloheximide cs – affects cycloheximide protein synthesis inhibition readout, counter-screen | cell reporter, cycloheximide protein synthesis inhibition counterscreen | max response, % | 300,000 tested, 12% active; in the data active = max response mostly above about 13%, no sharp cut-off; inactive = mostly below about 14%; also: read at 38.3 µM for the half of the compounds with a filed dose; 0% is about no effect
FBPA Giardia inh – blocks Giardia fructose-bisphosphate aldolase activity; Potency, µM (top dose mostly 59.6 µM), without a hit: at the highest dose activity, negative = inhibition, usual class: inhibitors; 290,000 tested, 0.71% active; purified Giardia FBPA; AID 2451; also: potency is read from the fitted curve at half-maximal effect; % is scaled to controls: 0 for no effect and ±100 for the full control effect; nearly all actives have a fitted effect of over 55% in size
Target sequence (A8B2U2 whole entry, looked up): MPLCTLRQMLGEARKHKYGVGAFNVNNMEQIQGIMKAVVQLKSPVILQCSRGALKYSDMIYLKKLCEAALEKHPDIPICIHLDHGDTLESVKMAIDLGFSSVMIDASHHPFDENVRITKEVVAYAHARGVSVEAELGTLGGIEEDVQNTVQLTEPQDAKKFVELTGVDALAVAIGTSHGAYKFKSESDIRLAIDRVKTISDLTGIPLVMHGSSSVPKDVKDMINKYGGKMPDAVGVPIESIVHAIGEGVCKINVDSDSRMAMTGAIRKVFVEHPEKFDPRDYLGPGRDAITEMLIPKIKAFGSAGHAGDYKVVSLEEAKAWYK
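40 nM FBPA preincubated 10 min at RT with compound (up to 57.5 uM final), then substrate plus GAPDH/TPI/NAD/arsenate coupling and diaphorase/resazurin added. Fluorescence read after 20 min at RT, 525/598 nm.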
LmPK inhibitor – blocks Leishmania mexicana pyruvate kinase activity; purified LmPK, Kinase-Glo ATP luminescence, 1 h; Potency, µM (titrated, usually from 57.5 µM), without a hit: at the highest dose activity change, negative = inhibition, most hits filed as inhibitors; 290,000 tested, 0.37% active; also: potency is read from the fitted curve at half-maximal effect; % is scaled to controls: 0 for no effect and ±100 for the full control effect
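In 50 mM imidazole pH 7.2 with 7 mM MgCl2, LmPK (0.1 nM) turned over PEP (0.5 mM) and ADP (0.1 mM) for 1 h at room temperature. Luciferase read-out of ATP.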
Starred values were filed as active, the others as inactive; ? = inconclusive; · = no result shown; + = active, no number; [ ] = remark or other dose. Sampled rows, rich in hits. Any-hit rate of the full collection: about 14%. Unless noted, calls follow the shape of the dose curve; as a rule, active = well fitted curve in the direction sought with a large enough effect; inconclusive = small, poorly fitted or top-dose-only effect, or another doubt; inactive = no such curve, though single readings can be large; an effect the other way counts as inactive or inconclusive.

SMILES	NS1 function inh	Shiga inhibitor	Cycloheximide cs	FBPA Giardia inh	LmPK inhibitor
O=C(Nc1cccnc1Cl)c1ccc(Cl)c([N+](=O)[O-])c1	5.6%	17.3	6.3	-12.8%	1.1%
CCCNC(=O)OC[C@@H]1O[C@H](CCO/N=C(\C)CCC(=O)OC[C@@H]2O[C@H](C#Cc3ccccc3)C=C[C@@H]2Oc2ccc(C)cc2)C=C[C@@H]1Oc1ccc(OC)cc1	·	·	·	0.0%[12.9 µM]	·
CCn1ccnc1CN(C)Cc1nc(-c2ccccc2)no1	9.7%	55.1*	34.6*	-0.5%	0.0%
COCCNC(=O)C1(C(F)(F)F)C/C(=C\CCO)CCCO1 (configuration not stated)	·	-10.3	-3.4	4.8%	·
Cc1ccc(SCC(c2ccccc2)N2CCN(CC(C)C)CCC2=O)cc1 (configuration not stated)	·	89.1*	42.5*	19.9%	·
Cc1c(/C=N\NC(=O)c2cccc(F)c2)cnn1C	0.6%	92.1*	44.8*	3.6%	-7.8%
Cn1c(=O)oc2cc(S(=O)(=O)NCCC(=O)Nc3ccc4c(c3)OCCO4)ccc21	3.6%	14.4	19.7*	-1.5%	6.6%
CCOC(=O)C1(Cc2cccc(OC)c2)CCCN(C(=O)c2ccccc2C)C1 (configuration not stated)	-2.3%	115.5*	59.5*	0.1%	1.3%
Cc1cccnc1NC(=O)/C=C/c1ccc2c(c1)OCO2	-6.7%	85.0*	50.4*	-0.5%	-11.2%
O=C(COc1ccccc1[N+](=O)[O-])Nc1ccc(Br)cc1	-3.2%	113.9*	48.6*	0.9%	4.6%
O=Cc1ccc(-c2ccc(F)cc2)o1	·	12.7	-1.0	1.3%	-1.0%
COc1ccc(S(=O)(=O)N2CC(C)OC(C)C2)cc1C(=O)N1CCCCC1 (configuration not stated)	-2.2%	-6.5	-1.4	·	-2.0%
CC(C)=CCn1cnc2c1c(=O)n(C)c(=O)n2C	·	·	·	3.2%	·
COc1cc2c3cc1Oc1c(OC)c(OC)cc4c1[C@@H](Cc1ccc(O)c(c1)Oc1ccc(cc1)C[C@@H]3N(C)CC2)CN(C)C4	10.3%	·	·	·	·
CCOc1ccccc1NC(=O)c1cc(S(=O)(=O)NCc2ccco2)ccc1F	-3.0%	35.4*	41.6*	·	10.2%
Cc1ccc(NC2=Nc3ccccc3CS2)cc1	-3.4%	30.4	37.7*	-7.9%	?
CC(C)C(=O)N=c1sc2cccc(F)c2n1C	1.4%	16.9	10.4*	4.3%	5.4%
CN(C)c1cccc(C(=O)NNC(=O)CSc2ccccc2)c1	-10.5%	25.6	12.8*	9.6%	-7.5%
CSc1cccc(NC(=O)CSc2nc3ccccc3o2)c1	-59.0%	63.1*	39.9*	-7.6%	0.0%
CCOc1ccc(/C=C2/SC(=O)NC2=S)cc1	-33.3%	46.0*	34.9*	15.3%	-6.6%
CN1CCc2nc(SCC(=O)Nc3ccc(OC(F)(F)F)cc3)c(C#N)c(-c3cccs3)c2C1	?	0.8	5.1	?	-4.4%
COC(=O)N/N=C/c1c[nH]c2ccccc12	4.5%	10.2	0.6	3.0%	0.0%
COC(=O)[C@@]1(Cc2ccccc2)[C@H]2c3cc(C(=O)N4CCCC4)n(Cc4c(CO)[nH]cc(C)c4=O)c3C[C@H]2CN1C(=O)c1ccccc1	·	·	·	-1.4%	·
COc1ccc(C2C3C=CCC(C)C3C(=O)N2Cc2ccccc2)cc1Cl (configuration not stated)	·	5.5	-9.1	-2.2%	·
COc1cccc(-c2cc(C(=O)N3CCOCC3)no2)c1	4.1%	40.8	40.1*	2.6%	0.4%
SMILES	NS1 function inh	Shiga inhibitor	Cycloheximide cs	FBPA Giardia inh	LmPK inhibitor
CN(C)c1ccc(-c2nccc(NCCN3CCOCC3)n2)cc1	·	·	·	-8.7%	·
O=C(NNC(=O)c1ccc([N+](=O)[O-])o1)c1ccccc1	-2.1%	51.9	24.9*	-20.5%	-4.0%
COc1ccc(-c2nnc(SCC(=O)c3ccc[nH]3)n2-c2ccccc2)cc1	12.7%	81.5*	33.9*	1.4%	0.8%
Fc1ccc(-c2nc3ccccn3c2NCc2ccc3c(c2)OCO3)cc1	·	4.7	15.3	-8.0%	-2.7%
COc1cc(/C=N/N2CCOCC2)ccc1OCc1ccccc1	-8.6%	36.0	16.3*	-0.5%	6.1%
CCCOc1ccc(/C=N/Nc2ccccc2[N+](=O)[O-])c(OCCC)c1	3.2%	14.3	27.9*	-5.3%	-9.4%
COc1ccc(-n2ccc(-c3nn(-c4cccc(C(F)(F)F)c4)ccc3=O)n2)cc1	17.0%	-13.7	0.0	-18.7%	1.4%
O=C(CCc1nc2ccccc2s1)Nc1ccccc1	-15.7%	21.9	10.6*	-0.4%	2.0%
CCOc1ccc(-c2nc(CS(=O)(=O)CC(=O)NCc3ccc(F)cc3)c(C)o2)cc1	26.0%	19.9*	11.7*	3.8%	0.6%
O=C(O)c1ccc(N/N=C/c2ccncc2)cc1	-2.4%	35.1*	25.4*	3.98µM*	-4.6%
COc1ccc(C2(C)NC(=O)N(CC3CCCCC3)C2=O)cc1 (configuration not stated)	1.1%	-10.7	-1.6	·	-5.1%
CCOc1c(Br)cc(/C=N\NC(=O)c2ccccc2)cc1OC	-32.4%	+	32.0*	-2.2%	5.6%
Cc1nc(C)c(-c2csc(Nc3ccccn3)n2)s1	-83.9%	112.4*	48.8*	-8.6%	-4.2%
CCOc1ccc(NC(c2ccccc2)P(=O)(OC)OC)cc1 (configuration not stated)	19.8%	25.7*	11.9	11.8%	-5.6%
Cc1c(C(=O)NN2CCOCC2)nn(-c2ccc(Cl)cc2Cl)c1-c1ccc(I)cc1	·	-11.3	-0.8	-4.6%	·
S=c1[nH]ncn1/N=C/c1ccc(N2CCOCC2)cc1	4.8%	32.3*	25.9*	?	?
CCn1c(/C=C/c2c(C)n(CC)c3ccccc23)nc2ccccc2c1=O	5.1%	13.4	12.4	4.1%	1.4%
COCCn1c(=O)[nH]c2cc(C(=O)OC)ccc2c1=O	1.6%	-4.1	1.5	4.5%	-0.2%
O=c1ccc2ccc(OCc3ccccc3)cc2o1	-7.5%	70.9*	48.8*	1.5%	0.0%
CCC(CC)C(=O)Nc1cccc(C(=O)Nc2ccc3c(c2)OCO3)c1	-4.8%	79.8*	43.2*	-3.4%	3.8%
CCCCNC(=S)N/N=C/c1ccc(C)s1	-12.4%	60.6*	50.4*	4.3%	10.3%
Oc1ccc2ccccc2c1N=Nc1ccccn1	-181.3%	18.1	15.0	-1.4%	-13.9%
O=C(O)c1c[nH]c2c(ccc3[nH]cc(C(=O)O)c(=O)c32)c1=O	-6.2%	·	·	·	·
COC(=O)Nc1ccc(Oc2ccccc2)cc1	-42.9%	23.9	9.6*	-0.7%	-0.8%
CCn1c(-c2cc(-c3cccc(OC)c3)nc3ccccc23)n[nH]c1=S	10.7%	-17.8	1.8	10.3%	-21.5%
SMILES	NS1 function inh	Shiga inhibitor	Cycloheximide cs	FBPA Giardia inh	LmPK inhibitor
COc1cn(-c2ccccc2)nc1C(=O)NCc1ccccc1	-33.7%	13.9	7.3	-6.3%	0.0%
C=CCN=C1NN=C(c2cc(C)n(CCOC)c2C)CS1	15.4%	21.2	30.6	?	?
COc1cccc(OCCNc2cc(N3CCOCC3)ccc2[N+](=O)[O-])c1	7.4%	21.9	44.0*	-10.7%	2.0%
Fc1cccc(C2NN=C(c3ccccc3)S2)c1 (configuration not stated)	17.2%	112.2*	73.0*	1.1%	-21.1%
O=C(NCC1CCCN(C(=O)CN2CCCCC2)C1)c1ccccc1Cl (configuration not stated)	0.0%	31.1	26.4*	3.5%	1.1%
Cc1ccsc1/C=N/Nc1ccc(F)cc1F	-7.3%	90.6*	43.6*	-1.8%	-4.8%
